In PubChem BioAssay (NCATS):
Results filed as inconclusive are left out. A call without a number means that no potency is given here. The source made the active and inactive calls. The call rests on the fitted dose curve; in most records, active means well fitted inhibition curve with a large enough effect; inconclusive means small, poorly fitted or top-dose-only effect; inactive means flat fitted curve, though single readings scatter.

Assay: P-glycoprotein substrates identified in KB-8-5-11 adenocarcinoma cell line, qHTS therapeutic library screen (AID 1346987); further: nearly all actives have a fitted effect of over 65% in size
Settings: KB-8-5-11 (P-gp overexpressing) viability, CellTiter-Glo, 72 h; series mostly up to 44.5 µM
How it was run: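 KB-8-5-11: colchicine-selected sub-line of KB-3-1 over-expressing P-gp; assay medium lacked colchicine. 72 h drug exposure at 37 degree C, CellTiter-Glo.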
Potency means the concentration at half of the fitted maximal effect.

Row | Structure (SMILES) | Potency
1 | C=CS(=O)(=O)O | inactive
2 | COc1c2c(c(C)c3c1C(=O)OC3)O[C@@]1(C)C[C@@H](OC(C)=O)[C@]34O[C@](OC)(CC[C@]3(C)[C@H]1C2)OC4(C)C | inactive
3 | C/C=C\NC(=O)C1NC(=O)C(CC(N)=O)NC(=O)C(NC(=O)C(=O)C(C)CC)Cc2ccc(O)c(c2)-c2cccc3c2NC(=O)C3(O)C1O (stereo not drawn) | inactive
4 | C=C1/C(=C/C=C2\CCC[C@]3(C)[C@@H]([C@@H](C)OCCC(O)(CC)CC)CC[C@@H]23)C[C@@H](O)C[C@@H]1O | inactive
5 | C=C[C@@]1(C)C=C2C(=O)C(O)=C3[C@](C)(C(=O)O)CC[C@@H]4C[C@]34[C@]2(O)C(=O)C1 | 10.1 µM (active)
6 | C=C(CCC1C(C)(O)CCC2C(C)(C)C(O)CCC12C)C(O)CO (stereo not drawn) | inactive
7 | CCC[C@@]1(CCc2ccccc2)CC(O)=C([C@H](CC)c2cccc(NS(=O)(=O)c3ccc(C(F)(F)F)cn3)c2)C(=O)O1 | inactive
8 | Cc1nc2c(C(F)(F)F)cccc2nc1-c1ccc(-c2cccc(S(C)(=O)=O)c2)cc1 | inactive
9 | CC(C)C[C@@H]1NC(=O)[C@@H](Cc2ccccc2)NC(=O)C(CCCCCC(=O)C2CO2)NC(=O)[C@@H]2CCCCN2C1=O (stereo partly drawn) | 3.99 µM (active)
10 | CCCN(CCc1ccsc1)C1CCc2c(O)cccc2C1 (stereo not drawn) | inactive
11 | COc1ccc(OC)c(-c2ccc(NC(=O)c3ccncc3F)cc2)c1 | inactive
12 | O=C(CN1C2=NCCN2c2ccccc21)c1ccc(-c2ccccc2)cc1 | 16.4 µM (active)
13 | CCCCc1ccc(NS(=O)(=O)c2ccc(F)cc2)cc1 | inactive
